Of roughly 7,900 targets only a part is listed; those with a hit were picked by preference. About 0.6% of all pairs of compound and target were hits.
Tests used:
Test in all cases: log2 fold change, soluble protein after heating vs DMSO (PISA); higher = thermal stabilisation; K562 cells, 10 uM, 30 min; active = over 0.2 and 3.5 SD of the protein, either way, in both replicates (recomputed)
[1] = compound: CC[C@@H]1C(=O)N(C)c2cnc(Nc3ccc(C(=O)NC4CCN(C)CC4)cc3OC)nc2N1C1CCCC1
Summary of the method: (§1)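 Values are thermal stability changes relative to control samples and are taken from duplicates. They are stated as log2 fold changes. Before quantification by TMTpro 16plex LC-MS/MS with equalised channel sums, K562 cells at 2×10^6 cells/mL were treated with 10 μM compound for 30 min, heated in aliquots for 3 min across 48°C-58°C, pooled, extracted in PBS with 0.5% NP-40 at 4°C, and centrifuged at 21,000xg for 90 min to give the soluble supernatant.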

volasertib = compound: CC[C@@H]1C(=O)N(C)c2cnc(Nc3ccc(C(=O)N[C@H]4CC[C@H](N5CCN(CC6CC6)CC5)CC4)cc3OC)nc2N1C(C)C [volasertib]
Summary of the method: as §1

[2] = compound: CC[C@H](C)N1C=C(C2=C(C=C(C=C21)C3=CN=C(C=C3)N4CCNCC4)C(=O)NCC5=C(C=C(NC5=O)C)C)C
Summary of the method: as §1

epoxomicin = compound: CC[C@H](C)[C@@H](C(=O)N[C@@H]([C@@H](C)O)C(=O)N[C@@H](CC(C)C)C(=O)[C@]1(CO1)C)NC(=O)[C@H]([C@@H](C)CC)N(C)C(=O)C [epoxomicin]
Summary of the method: as §1

[3] = compound: CCn1c(C(=O)N(C2CC2)C2CC2)cc2c3c(ncn3C)c(Nc3cc(C)n(C)n3)nc21
Summary of the method: as §1

[4] = compound: CCn1cc(-c2ccnc3[nH]c(-c4cccc(CN(C)C)c4)cc23)c(-c2ccc(NC(=O)N(C)C)cc2)n1
Summary of the method: as §1

[5] = compound: CN(C)CC(=O)Nc1ccc2[nH]c(=O)c3ccccc3c2c1
Summary of the method: as §1

rosiglitazone = compound: CN(CCOC1=CC=C(C=C1)C[C@H]2C(=O)NC(=O)S2)C3=CC=CC=N3 (racemic) [rosiglitazone]
Summary of the method: as §1

[6] = compound: CN1C2=C(C3=C1C(=O)N(N=C3)CC4=CC(=CC=C4)N)SC(=C2)S(=O)C
Summary of the method: as §1

[7] = compound: CN1CCC(CNc2ccc3ncc(-c4cccc(OC(F)(F)F)c4)n3n2)CC1
Summary of the method: as §1

Measured: log2 fold change

WDR61 (UniProt Q9GZS3)
active: [7] -0.247
inactive: [1] 0.067 | volasertib 0.102 | [2] 0.035 | epoxomicin -0.029 | [3] 0.011 | [4] 0.035 | [5] -0.011 | rosiglitazone 0.095 | [6] -0.066

TOMM5 isoform 2 (UniProt Q8N4H5)
Chain of UniProt Q8N4H5 (Q8N4H5 whole entry, looked up): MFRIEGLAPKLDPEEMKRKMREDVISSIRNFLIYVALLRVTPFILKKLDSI
active: epoxomicin 0.538
inactive: [1] -0.003 | volasertib -0.032 | [2] -0.049 | [3] 0.05 | [4] 0.039 | [5] -0.046 | rosiglitazone -0.017 | [6] 0.041 | [7] 0.116

TPP1 (UniProt O14773)
inactive: [2] -0.002 | epoxomicin 0.019 | [3] 0.033 | [4] -0.117 | [5] 0.007 | rosiglitazone 0.007 | [6] -0.001
active: [1] -0.647 | volasertib -1.09 | [7] -0.569

XPNPEP1 isoform 3 (UniProt Q9NQW7)
inactive: [1] 0.027 | volasertib 0.049 | [2] 0.018 | epoxomicin -0.024 | [3] 0 | [4] -0.043 | [5] 0.051 | rosiglitazone 0.028 | [6] -0.064 | [7] -0.076

UBAP2L isoform 5 (UniProt Q14157)
inactive: [1] 0.005 | volasertib -0.023 | [2] -0.02 | epoxomicin -0.018 | [3] 0.019 | [4] 0.004 | [5] -0.035 | rosiglitazone -0.007 | [6] -0.039 | [7] 0.009

VWA8 (UniProt A3KMH1)
inactive: [1] -0.027 | volasertib -0.071 | [2] 0.048 | epoxomicin -0.005 | [3] 0.002 | [4] -0.094 | [5] 0.056 | rosiglitazone 0.024 | [6] -0.01 | [7] -0.034

UHRF1BP1 (UniProt Q6BDS2)
inactive: [1] 0.137 | volasertib 0.131 | [2] 0.036 | epoxomicin -0.067 | [3] -0.013 | [4] -0.105 | [5] 0.012 | rosiglitazone 0.019 | [6] -0.09
active: [7] 0.211

USP24 (UniProt Q9UPU5)
inactive: [1] -0.04 | volasertib -0.1 | [2] -0.047 | epoxomicin 0.073 | [3] -0.072 | [4] -0.062 | [5] 0.055 | rosiglitazone -0.025 | [6] -0.123 | [7] 0.137

UBAP2L isoform 1 (UniProt Q14157)
inactive: [1] -0.026 | volasertib -0.417 | [2] 0.046 | epoxomicin -0.005 | [3] 0.059 | [4] 0.026 | [5] -0.004 | rosiglitazone 0.001 | [6] 0 | [7] -0.023

TMEM189-UBE2V1 (UniProt I3L0A0)
inactive: [1] 0.054 | volasertib 0.056 | [2] -0.137 | epoxomicin -0.023 | [3] -0.003 | [4] 0.048 | [5] 0 | rosiglitazone 0.04 | [6] -0.035 | [7] -0.009

VPS16 (UniProt Q9H269)
active: volasertib -0.671
inactive: [1] -0.244 | [2] 0.042 | epoxomicin 0.045 | [3] 0.003 | [4] -0.072 | [5] 0.083 | rosiglitazone 0.113 | [6] 0.026 | [7] -0.316

TNFRSF8 (UniProt P28908)
inactive: [1] 0.134 | volasertib 0.011 | [2] -0.034 | epoxomicin 0.016 | [3] -0.003 | [4] -0.016 | [5] 0.009 | rosiglitazone -0.011 | [6] -0.051 | [7] 0.201

TRMT2A (UniProt Q8IZ69)
inactive: [1] 0.01 | volasertib 0.016 | [2] 0.044 | epoxomicin -0.083 | [3] 0.086 | [4] -0.003 | [5] 0.034 | rosiglitazone -0.001 | [6] 0.1 | [7] -0.198

TMEM70 (UniProt Q9BUB7)
active: [3] 0.257 | [7] -0.288
inactive: [1] 0.005 | volasertib 0.064 | [2] -0.017 | epoxomicin 0.001 | [4] -0.055 | [5] 0.001 | rosiglitazone 0.021 | [6] -0.048

USP34 (UniProt Q70CQ2)
Chain of UniProt Q70CQ2 (Q70CQ2 whole entry, looked up): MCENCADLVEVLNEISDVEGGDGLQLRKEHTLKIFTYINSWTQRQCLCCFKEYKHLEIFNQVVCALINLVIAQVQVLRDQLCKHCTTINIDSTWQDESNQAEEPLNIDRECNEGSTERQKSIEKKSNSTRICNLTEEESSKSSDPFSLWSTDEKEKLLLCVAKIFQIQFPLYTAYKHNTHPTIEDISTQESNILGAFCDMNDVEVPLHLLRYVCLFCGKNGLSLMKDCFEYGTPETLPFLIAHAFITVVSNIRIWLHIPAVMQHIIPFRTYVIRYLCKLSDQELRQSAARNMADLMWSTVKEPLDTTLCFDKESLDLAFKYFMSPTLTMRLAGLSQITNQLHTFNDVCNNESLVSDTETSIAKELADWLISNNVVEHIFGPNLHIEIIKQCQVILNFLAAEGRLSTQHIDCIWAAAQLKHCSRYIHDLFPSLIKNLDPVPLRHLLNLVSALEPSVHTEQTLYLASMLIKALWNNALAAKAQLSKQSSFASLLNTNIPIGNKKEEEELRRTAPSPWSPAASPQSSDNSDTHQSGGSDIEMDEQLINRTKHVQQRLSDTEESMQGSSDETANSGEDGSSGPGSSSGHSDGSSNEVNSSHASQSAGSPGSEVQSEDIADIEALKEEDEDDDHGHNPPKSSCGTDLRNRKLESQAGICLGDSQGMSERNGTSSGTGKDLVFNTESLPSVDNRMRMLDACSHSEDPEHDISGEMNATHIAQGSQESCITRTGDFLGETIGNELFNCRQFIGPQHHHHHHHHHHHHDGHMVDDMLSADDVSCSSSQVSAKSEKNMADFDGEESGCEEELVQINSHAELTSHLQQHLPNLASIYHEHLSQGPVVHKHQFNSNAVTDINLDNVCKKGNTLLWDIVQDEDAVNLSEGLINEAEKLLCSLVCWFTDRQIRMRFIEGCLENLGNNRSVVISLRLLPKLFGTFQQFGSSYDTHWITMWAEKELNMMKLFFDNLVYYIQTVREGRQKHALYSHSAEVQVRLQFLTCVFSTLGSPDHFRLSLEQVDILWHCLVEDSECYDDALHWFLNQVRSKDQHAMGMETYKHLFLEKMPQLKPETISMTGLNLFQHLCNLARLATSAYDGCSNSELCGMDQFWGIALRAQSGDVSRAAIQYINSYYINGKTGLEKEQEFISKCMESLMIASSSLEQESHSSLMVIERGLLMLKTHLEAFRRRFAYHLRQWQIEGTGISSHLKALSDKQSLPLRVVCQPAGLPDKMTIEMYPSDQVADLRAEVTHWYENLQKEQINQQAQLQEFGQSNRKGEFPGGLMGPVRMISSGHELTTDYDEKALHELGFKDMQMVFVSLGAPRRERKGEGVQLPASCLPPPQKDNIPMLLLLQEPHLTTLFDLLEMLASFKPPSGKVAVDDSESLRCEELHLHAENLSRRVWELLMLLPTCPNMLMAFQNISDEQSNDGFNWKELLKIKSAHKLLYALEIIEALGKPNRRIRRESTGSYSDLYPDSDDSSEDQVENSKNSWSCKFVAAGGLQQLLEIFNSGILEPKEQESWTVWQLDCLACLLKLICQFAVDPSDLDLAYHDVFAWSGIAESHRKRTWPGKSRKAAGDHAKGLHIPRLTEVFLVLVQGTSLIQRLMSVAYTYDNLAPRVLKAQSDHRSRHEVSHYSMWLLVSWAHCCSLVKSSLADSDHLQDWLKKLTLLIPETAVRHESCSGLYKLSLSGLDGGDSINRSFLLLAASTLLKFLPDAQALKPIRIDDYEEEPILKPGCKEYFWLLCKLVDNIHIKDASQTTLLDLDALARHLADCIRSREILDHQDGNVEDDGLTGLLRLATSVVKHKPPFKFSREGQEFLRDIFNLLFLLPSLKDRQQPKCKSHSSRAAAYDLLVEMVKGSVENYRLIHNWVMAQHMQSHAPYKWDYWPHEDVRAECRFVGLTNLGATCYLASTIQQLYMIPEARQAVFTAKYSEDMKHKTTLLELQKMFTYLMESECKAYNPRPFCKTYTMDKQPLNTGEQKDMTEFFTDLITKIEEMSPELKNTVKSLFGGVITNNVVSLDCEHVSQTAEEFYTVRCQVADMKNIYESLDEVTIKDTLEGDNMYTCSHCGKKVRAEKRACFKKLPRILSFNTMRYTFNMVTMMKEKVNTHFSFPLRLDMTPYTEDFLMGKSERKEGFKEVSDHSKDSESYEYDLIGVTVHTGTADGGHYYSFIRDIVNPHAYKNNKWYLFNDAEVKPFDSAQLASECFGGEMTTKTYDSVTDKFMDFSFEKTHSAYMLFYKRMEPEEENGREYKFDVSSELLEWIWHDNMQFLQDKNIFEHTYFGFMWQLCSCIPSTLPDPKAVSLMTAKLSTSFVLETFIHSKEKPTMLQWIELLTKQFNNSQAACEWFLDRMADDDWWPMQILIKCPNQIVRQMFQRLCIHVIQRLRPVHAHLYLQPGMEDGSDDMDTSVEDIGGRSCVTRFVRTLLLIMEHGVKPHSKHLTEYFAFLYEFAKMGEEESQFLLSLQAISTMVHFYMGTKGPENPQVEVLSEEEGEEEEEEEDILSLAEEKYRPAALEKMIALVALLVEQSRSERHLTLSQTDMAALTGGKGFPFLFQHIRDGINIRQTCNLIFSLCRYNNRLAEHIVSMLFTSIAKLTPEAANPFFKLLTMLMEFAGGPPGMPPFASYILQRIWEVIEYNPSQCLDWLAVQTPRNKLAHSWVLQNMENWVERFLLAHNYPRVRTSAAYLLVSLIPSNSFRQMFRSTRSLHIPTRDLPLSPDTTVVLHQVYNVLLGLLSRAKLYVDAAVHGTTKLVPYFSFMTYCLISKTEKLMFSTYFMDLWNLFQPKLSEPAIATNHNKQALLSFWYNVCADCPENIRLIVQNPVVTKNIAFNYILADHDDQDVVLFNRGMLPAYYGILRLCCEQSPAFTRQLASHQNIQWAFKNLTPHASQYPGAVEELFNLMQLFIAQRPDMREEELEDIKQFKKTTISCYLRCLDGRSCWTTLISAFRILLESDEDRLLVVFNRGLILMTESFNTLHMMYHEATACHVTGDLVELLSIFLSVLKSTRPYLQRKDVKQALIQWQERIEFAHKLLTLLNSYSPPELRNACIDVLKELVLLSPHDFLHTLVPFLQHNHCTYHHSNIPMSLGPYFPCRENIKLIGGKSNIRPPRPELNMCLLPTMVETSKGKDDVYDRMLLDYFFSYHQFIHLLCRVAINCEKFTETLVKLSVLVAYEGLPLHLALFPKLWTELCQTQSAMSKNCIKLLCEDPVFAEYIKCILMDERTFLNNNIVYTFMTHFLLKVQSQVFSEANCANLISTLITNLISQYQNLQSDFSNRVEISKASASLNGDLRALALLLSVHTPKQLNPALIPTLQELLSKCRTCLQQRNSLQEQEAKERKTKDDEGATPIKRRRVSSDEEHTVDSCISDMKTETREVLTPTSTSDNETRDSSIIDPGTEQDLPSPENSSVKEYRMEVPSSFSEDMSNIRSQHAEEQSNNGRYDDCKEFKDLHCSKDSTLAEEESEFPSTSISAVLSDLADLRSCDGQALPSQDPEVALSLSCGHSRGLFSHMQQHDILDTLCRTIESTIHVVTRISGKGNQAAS
inactive: [1] -0.215 | [2] -0.023 | epoxomicin 0.02 | [3] -0.027 | [4] -0.043 | [5] 0.014 | rosiglitazone 0.065 | [6] 0.015 | [7] -0.201
active: volasertib -0.455

TXNL1 (UniProt O43396)
active: epoxomicin 0.295
inactive: [1] -0.104 | volasertib -0.163 | [2] 0.044 | [3] -0.018 | [4] -0.031 | [5] 0.027 | rosiglitazone 0.01 | [6] -0.018 | [7] 0.011

UBE2E3 (UniProt Q969T4)
active: volasertib -0.377
inactive: [1] -0.124 | [2] -0.008 | epoxomicin -0.052 | [3] 0.051 | [4] -0.11 | [5] 0.022 | rosiglitazone 0.059 | [6] -0.005 | [7] -0.24

TRAM1 (UniProt Q15629)
active: [7] -0.759
inactive: [1] -0.216 | volasertib -0.161 | [2] 0.031 | epoxomicin 0.008 | [3] -0.004 | [4] 0.066 | [5] 0.062 | rosiglitazone 0.095 | [6] -0.001

TMEM161B (UniProt Q8NDZ6)
inactive: [1] -0.028 | volasertib -0.038 | [2] 0.062 | epoxomicin 0.058 | [3] 0.01 | [4] 0.02 | [5] 0.079 | rosiglitazone 0.028 | [6] -0.068 | [7] -0.186

TYW1 (UniProt Q9NV66)
Chain of UniProt Q9NV66 (Q9NV66 whole entry, looked up): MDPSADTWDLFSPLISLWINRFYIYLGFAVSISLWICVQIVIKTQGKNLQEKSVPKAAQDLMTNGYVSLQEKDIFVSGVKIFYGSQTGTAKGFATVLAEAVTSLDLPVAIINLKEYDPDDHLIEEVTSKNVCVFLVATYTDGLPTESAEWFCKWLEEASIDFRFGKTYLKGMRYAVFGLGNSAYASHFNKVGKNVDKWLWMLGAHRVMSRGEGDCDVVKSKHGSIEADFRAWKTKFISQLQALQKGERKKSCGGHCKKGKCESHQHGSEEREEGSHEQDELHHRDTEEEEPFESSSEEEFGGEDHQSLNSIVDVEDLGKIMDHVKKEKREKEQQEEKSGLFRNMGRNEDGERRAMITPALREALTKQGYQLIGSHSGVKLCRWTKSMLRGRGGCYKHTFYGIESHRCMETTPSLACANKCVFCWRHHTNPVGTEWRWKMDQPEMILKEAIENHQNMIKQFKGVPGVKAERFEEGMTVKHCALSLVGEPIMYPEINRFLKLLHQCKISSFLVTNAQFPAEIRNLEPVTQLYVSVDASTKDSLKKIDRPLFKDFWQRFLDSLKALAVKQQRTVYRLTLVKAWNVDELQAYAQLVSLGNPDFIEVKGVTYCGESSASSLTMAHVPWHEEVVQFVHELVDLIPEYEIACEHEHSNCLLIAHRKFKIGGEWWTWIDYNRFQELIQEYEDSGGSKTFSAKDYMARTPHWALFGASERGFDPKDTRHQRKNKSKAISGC
inactive: [1] -0.02 | [2] 0.052 | epoxomicin 0.03 | [3] -0.009 | [4] -0.002 | [5] 0.031 | rosiglitazone 0.036 | [6] 0.014 | [7] 0.088
active: volasertib -0.341

UBE4B isoform 4 (UniProt O95155)
active: volasertib -0.229
inactive: [1] -0.046 | [2] 0.024 | epoxomicin 0.023 | [3] 0 | [4] -0.005 | [5] 0.01 | rosiglitazone 0.05 | [6] -0.003 | [7] -0.079

TSFM (UniProt P43897)
inactive: [1] -0.003 | volasertib -0.092 | [2] 0.046 | epoxomicin 0.212 | [3] -0.062 | [4] 0.074 | [5] 0.081 | rosiglitazone 0.069 | [6] -0.041 | [7] -0.056

TRAPPC3 (UniProt O43617)
inactive: [1] -0.019 | volasertib -0.118 | [2] -0.02 | epoxomicin -0.029 | [3] 0.047 | [4] 0.04 | [5] -0.016 | rosiglitazone -0.022 | [6] -0.051 | [7] -0.059

VPS33A (UniProt Q96AX1)
active: volasertib -0.359
inactive: [1] -0.224 | [2] 0.043 | epoxomicin 0.039 | [3] -0.031 | [4] -0.004 | [5] 0.059 | rosiglitazone 0.062 | [6] 0.035 | [7] -0.208

TMEM208 (UniProt Q9BTX3)
inactive: [1] -0.071 | volasertib -0.208 | [2] -0.048 | epoxomicin -0.03 | [3] -0.046 | [4] -0.022 | [5] 0.274 | rosiglitazone 0.081 | [6] -0.02 | [7] 0.036

TUBA4A (UniProt P68366)
inactive: [1] -0.024 | volasertib -0.01 | [2] 0.007 | epoxomicin 0.055 | [3] -0.002 | [4] -0.064 | [5] -0.013 | rosiglitazone 0.023 | [6] -0.168
active: [7] -0.261

UBLCP1 (UniProt Q8WVY7)
inactive: [1] -0.191 | [2] 0.019 | epoxomicin 0.168 | [3] -0.059 | [4] -0.072 | [5] 0.039 | rosiglitazone 0.019 | [6] -0.024 | [7] 0.013
active: volasertib -0.356

VPS51 (UniProt Q9UID3)
Chain of UniProt Q9UID3 (Q9UID3 whole entry, looked up): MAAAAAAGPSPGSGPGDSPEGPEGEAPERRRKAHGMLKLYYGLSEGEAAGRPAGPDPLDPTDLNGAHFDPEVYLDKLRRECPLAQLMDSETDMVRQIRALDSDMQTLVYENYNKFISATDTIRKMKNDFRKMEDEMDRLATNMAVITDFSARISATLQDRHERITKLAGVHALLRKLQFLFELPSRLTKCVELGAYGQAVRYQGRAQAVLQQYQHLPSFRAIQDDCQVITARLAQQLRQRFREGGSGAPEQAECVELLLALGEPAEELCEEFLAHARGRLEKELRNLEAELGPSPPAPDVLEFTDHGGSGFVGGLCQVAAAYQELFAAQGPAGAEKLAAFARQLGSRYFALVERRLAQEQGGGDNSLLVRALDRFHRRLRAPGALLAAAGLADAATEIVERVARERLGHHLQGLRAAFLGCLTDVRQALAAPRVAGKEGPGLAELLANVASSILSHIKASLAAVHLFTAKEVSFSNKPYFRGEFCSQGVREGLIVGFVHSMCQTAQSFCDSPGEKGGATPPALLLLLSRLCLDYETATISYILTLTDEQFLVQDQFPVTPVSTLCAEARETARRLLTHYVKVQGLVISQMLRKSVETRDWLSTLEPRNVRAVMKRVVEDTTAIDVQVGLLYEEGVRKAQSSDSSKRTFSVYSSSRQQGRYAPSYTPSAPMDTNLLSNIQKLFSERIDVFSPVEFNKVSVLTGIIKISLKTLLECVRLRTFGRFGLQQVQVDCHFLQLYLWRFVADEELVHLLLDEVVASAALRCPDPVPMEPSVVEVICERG
inactive: [1] -0.028 | [2] -0.036 | epoxomicin -0.015 | [3] -0.033 | [4] 0.003 | [5] 0.032 | rosiglitazone 0.016 | [6] 0.094 | [7] -0.135
active: volasertib -0.335

TTC4 (UniProt O95801)
active: volasertib -0.316
inactive: [1] -0.173 | [2] 0.103 | epoxomicin 0.054 | [3] -0.025 | [4] -0.039 | [5] 0.061 | rosiglitazone 0.052 | [6] -0.02 | [7] -0.11

TRIP10 isoform 2 (UniProt Q15642)
inactive: [1] -0.033 | volasertib -0.276 | [2] -0.018 | epoxomicin -0.285 | [3] -0.073 | [4] -0.101 | [5] -0.18 | rosiglitazone -0.012 | [6] 0.045 | [7] -0.075

XRCC5 (UniProt P13010)
inactive: [1] -0.172 | volasertib -0.482 | [2] 0.207 | epoxomicin 0.069 | [3] -0.103 | [4] 0.009 | [5] 0.169 | rosiglitazone 0.114 | [6] 0.124 | [7] -0.087

USP14 (UniProt P54578)
inactive: [1] -0.08 | volasertib -0.197 | [2] 0.053 | epoxomicin 0.106 | [3] -0.005 | [4] -0.011 | [5] 0.003 | rosiglitazone 0.007 | [6] -0.082 | [7] -0.072

WDR4 (UniProt P57081)
inactive: [1] -0.031 | volasertib -0.072 | [2] 0.025 | epoxomicin 0.074 | [3] -0.03 | [4] -0.06 | [5] 0.022 | rosiglitazone 0.177 | [6] -0.08 | [7] -0.114
